# Assay results reported in PMC10726135, “HNF4α isoforms regulate the circadian balance between carbohydrate and lipid metabolism in the liver”.
# The full ranking holds about 18,000 sequences; the median of “log2 normalized intensity” is about 0.39, and the highest 2% start at about 6.6. This excerpt belongs to a sample that is enriched for the highest values.
# Target: T1, HNF4alpha2 (COS-7 nuclear extract) (Homo sapiens, UniProt P41235 1-474)
# T1 sequence: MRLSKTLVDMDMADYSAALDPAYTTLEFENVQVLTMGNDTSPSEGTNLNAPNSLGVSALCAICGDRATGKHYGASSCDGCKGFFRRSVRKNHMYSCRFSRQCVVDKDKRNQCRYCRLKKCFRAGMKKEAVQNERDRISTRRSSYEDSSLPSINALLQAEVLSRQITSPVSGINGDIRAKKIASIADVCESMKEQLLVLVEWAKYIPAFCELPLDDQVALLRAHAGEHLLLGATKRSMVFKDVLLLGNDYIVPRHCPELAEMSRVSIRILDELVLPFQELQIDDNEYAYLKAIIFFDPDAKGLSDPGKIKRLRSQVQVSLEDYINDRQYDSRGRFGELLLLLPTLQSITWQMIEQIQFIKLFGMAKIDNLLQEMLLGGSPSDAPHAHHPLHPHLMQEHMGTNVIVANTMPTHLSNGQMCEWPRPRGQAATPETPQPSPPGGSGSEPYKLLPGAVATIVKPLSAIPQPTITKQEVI
# Assay: protein-binding microarray; COS-7 nuclear extract on double-stranded Agilent 4x180k PBM; binding buffer, salt, pH and temperature not given in the material; high values mean tight binding
# Conditions: chain copies: 2; label: 3' end of strand 1 on the slide; dsDNA, one strand shown
# How it was run: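 Binding signal is the background-corrected, normalized gProcessedSignal calculated by Agilent software. It was measured by applying nuclear extracts of COS-7 cells transiently transfected with a human HNF4α isoform expression vector to a custom Agilent SurePrint G3 4x180k array of ~44,000 double-stranded ~60-nt test sequences in quadruplicate, then imaging bound HNF4α on an Agilent G2565CA scanner at 2-µm resolution.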
row,Sequence,binding signal [log2 normalized intensity]
1,CGACCTTTGCTCCCGACTCTGAGGCTCCATGCCTAGGGAGATTAGAGTATCGGTCGA,4.94
2,CCCACAGAGGGGGTTTGTTTTTTGCCCTTTGCCTAGGGAGATTAGAGTATCGGTCGA,4.6
3,ATCCTGCAGTTCCTGATCTTTGACCTGGAGGCCTAGGGAGATTAGAGTATCGGTCGA,5.61
4,CCCATCGACCTTTGCTCCCGACTCTGAGGCGCCTAGGGAGATTAGAGTATCGGTCGA,5.07
5,AAAGGCTGTCACACTTGCCCTTTGCCCTCAGCCTAGGGAGATTAGAGTATCGGTCGA,8.34
6,CCTCTGCACCCCACCAAGGACTGGACCACCGCCTAGGGAGATTAGAGTATCGGTCGA,2.34
7,GGCACAGTAACCTGACCCCCAGTGGAATGTGCCTAGGGAGATTAGAGTATCGGTCGA,3.32
8,GGAGAGCTAGTAAGGAGCTGAGTCATAGTGGCCTAGGGAGATTAGAGTATCGGTCGA,-0.825
9,CCTCTCTCTCTCTCTCTCACACACACACACGCCTAGGGAGATTAGAGTATCGGTCGA,2.09
10,GCTGAGGAATTTGGACTTCAGCCCAGGCTGGCCTAGGGAGATTAGAGTATCGGTCGA,3.66
11,TTGGAGAATGCCTTTTGTGTAGGAGTACACGCCTAGGGAGATTAGAGTATCGGTCGA,1.7
12,GACCAGTCTGCCTGACTCCAGAGTCCAAACGCCTAGGGAGATTAGAGTATCGGTCGA,2.77
13,AAGGATCAAGGACCTGCTCTGGGGCTACCTGCCTAGGGAGATTAGAGTATCGGTCGA,-0.978
14,GAAAATATTTCTCTGAACTTTGACCTATAGGCCTAGGGAGATTAGAGTATCGGTCGA,8.62
15,CTATTGTCCTATGACCCTGCCAAATCCCCCGCCTAGGGAGATTAGAGTATCGGTCGA,4.52
16,GGATTTTTTCTTGGACTTTGGTCATCCTTTGCCTAGGGAGATTAGAGTATCGGTCGA,6.83
17,CCTGAGAGGCCAGTTTGACCTTTGCATTCTGCCTAGGGAGATTAGAGTATCGGTCGA,7.56
18,GTGCCCTCATAAGAGACTTTGCCCTTTTTTGCCTAGGGAGATTAGAGTATCGGTCGA,5.63
19,AGCTGGACTTTGAACTTCATGTGTGGTGCAGCCTAGGGAGATTAGAGTATCGGTCGA,6.21
20,GATGGAGATCATCCTGCAGTTCCTGATCTTGCCTAGGGAGATTAGAGTATCGGTCGA,-0.826
21,GAGAAGTTGCTCTTTACACCATTGCAAGGAGCCTAGGGAGATTAGAGTATCGGTCGA,-0.941

row,Sequence,binding signal [log2 normalized intensity]
1,GGACTTCGCTCCGCCGCTAGGTGGCGGGCTGCCTAGGGAGATTAGAGTATCGGTCGA,1.42
2,GGACTTGATCCAGGGCAAAGGTCATAATTTGCCTAGGGAGATTAGAGTATCGGTCGA,6.98
3,ACTACCTCTTTAGGCTGGACTCTGACCCATGCCTAGGGAGATTAGAGTATCGGTCGA,6.75
4,CTAGGAGAGTCCGGGGCAAACAAGGGCAACGCCTAGGGAGATTAGAGTATCGGTCGA,-0.823
5,TCTTGGAATGTTGAACCTTTCTTTGTCTTTGCCTAGGGAGATTAGAGTATCGGTCGA,2.24
6,ATACTTTCAGCTAGCTGAGTGAGTAGGTTCGCCTAGGGAGATTAGAGTATCGGTCGA,1.31
7,TTCATTCTTTAAGGACCACATCAAAGGTCAGCCTAGGGAGATTAGAGTATCGGTCGA,4.7
8,GTGCTGACCTCCTGTCTCATCCTGTGACCAGCCTAGGGAGATTAGAGTATCGGTCGA,1.42
9,GGAGGAGCTGTTTGACATCCAAAGTTTCCTGCCTAGGGAGATTAGAGTATCGGTCGA,0.813
10,GCAATGTGGACTTTGTCCTGTGGGCTGTAAGCCTAGGGAGATTAGAGTATCGGTCGA,7.35
11,TATTCCCAGGTTCCAAAGGTCACCCGTATTGCCTAGGGAGATTAGAGTATCGGTCGA,6.51
12,TCATCTTCAAAGCCAGCAATGGCAGGTCCAGCCTAGGGAGATTAGAGTATCGGTCGA,1.41
13,GATGTTCGTTTGGATCGCTTGGCTCAGGCCGCCTAGGGAGATTAGAGTATCGGTCGA,-0.819
14,TATTCCAGGCACAAGAATGGTCATTCTCTGGCCTAGGGAGATTAGAGTATCGGTCGA,-0.977
15,AATCATGGGCCCACAGATGATCAAAGGTCAGCCTAGGGAGATTAGAGTATCGGTCGA,7.06
16,AGAGCAGGAATTCTGATCTTTGACCTCTCCGCCTAGGGAGATTAGAGTATCGGTCGA,7.34
17,GCTCTAGACATCGACCTTTGTGGGCTTCAGGCCTAGGGAGATTAGAGTATCGGTCGA,2.69
18,TCAGATATCTGAATGTACCTTTGAAACCTAGCCTAGGGAGATTAGAGTATCGGTCGA,2.87
19,AAATCTGCCCAACCTTTGCCCCTGGAGGGAGCCTAGGGAGATTAGAGTATCGGTCGA,3.74
20,CAGGGGTCATCAGATAGATGGTCAGTGAACGCCTAGGGAGATTAGAGTATCGGTCGA,1.44
21,TGTCCCTCCTGACCTTTGGACTTGATAGAGGCCTAGGGAGATTAGAGTATCGGTCGA,9.11
